# In ChEMBL document CHEMBL3988442, “University of Dundee, Small-Polar-MMV Screening Library” (2021):
# Where “and” joins values, the source holds several entries; their conditions need not be identical. Identical values can stand only once. For some of these results: Results with a measured potency or affinity are listed apart.
# What was measured:
# [1] = target: Protein translocase subunit SecA (Escherichia coli (strain K12)) (UniProt P10408); assay: Assay to Identify E. coli SecA ATPase Inhibitors; assay type: functional; design: scale not given: direction of the effect not stated beside the values; conditions: 30 µM
# Protein translocase subunit SecA (Escherichia coli (strain K12)), sequence (P10408 whole entry): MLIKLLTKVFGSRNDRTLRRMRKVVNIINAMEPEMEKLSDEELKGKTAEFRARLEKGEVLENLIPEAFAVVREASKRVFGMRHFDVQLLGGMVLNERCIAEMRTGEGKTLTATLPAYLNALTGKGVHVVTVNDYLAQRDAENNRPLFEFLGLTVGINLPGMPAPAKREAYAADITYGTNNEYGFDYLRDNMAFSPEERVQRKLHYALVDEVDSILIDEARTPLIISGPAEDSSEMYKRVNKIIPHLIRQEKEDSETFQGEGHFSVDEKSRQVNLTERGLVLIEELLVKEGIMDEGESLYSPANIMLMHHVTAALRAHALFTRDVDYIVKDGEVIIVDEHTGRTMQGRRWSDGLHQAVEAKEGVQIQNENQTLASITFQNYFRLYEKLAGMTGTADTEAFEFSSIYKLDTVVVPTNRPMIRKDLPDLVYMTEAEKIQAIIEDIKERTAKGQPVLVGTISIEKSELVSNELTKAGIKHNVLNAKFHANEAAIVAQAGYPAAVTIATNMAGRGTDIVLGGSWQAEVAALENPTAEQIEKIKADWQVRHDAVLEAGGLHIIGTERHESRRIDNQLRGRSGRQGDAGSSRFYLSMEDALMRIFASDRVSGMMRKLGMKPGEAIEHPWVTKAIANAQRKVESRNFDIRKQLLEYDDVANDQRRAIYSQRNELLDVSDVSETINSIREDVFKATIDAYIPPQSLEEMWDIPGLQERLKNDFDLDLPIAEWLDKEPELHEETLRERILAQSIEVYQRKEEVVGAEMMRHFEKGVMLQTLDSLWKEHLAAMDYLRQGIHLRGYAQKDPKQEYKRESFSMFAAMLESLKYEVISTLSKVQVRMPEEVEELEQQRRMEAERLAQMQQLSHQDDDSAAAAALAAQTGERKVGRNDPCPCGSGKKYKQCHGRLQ
# [2] = target: T1, Ubiquitin-activating enzyme e1, putative (Leishmania donovani (strain BPK282A1)) (UniProt E9BSI1); assay: Leishmania donovani Ubiquitin Activating Enzyme (LdE1); assay type: functional; design: scale not given: direction of the effect not stated beside the values; conditions: 30 µM
# T1 sequence (whole entry): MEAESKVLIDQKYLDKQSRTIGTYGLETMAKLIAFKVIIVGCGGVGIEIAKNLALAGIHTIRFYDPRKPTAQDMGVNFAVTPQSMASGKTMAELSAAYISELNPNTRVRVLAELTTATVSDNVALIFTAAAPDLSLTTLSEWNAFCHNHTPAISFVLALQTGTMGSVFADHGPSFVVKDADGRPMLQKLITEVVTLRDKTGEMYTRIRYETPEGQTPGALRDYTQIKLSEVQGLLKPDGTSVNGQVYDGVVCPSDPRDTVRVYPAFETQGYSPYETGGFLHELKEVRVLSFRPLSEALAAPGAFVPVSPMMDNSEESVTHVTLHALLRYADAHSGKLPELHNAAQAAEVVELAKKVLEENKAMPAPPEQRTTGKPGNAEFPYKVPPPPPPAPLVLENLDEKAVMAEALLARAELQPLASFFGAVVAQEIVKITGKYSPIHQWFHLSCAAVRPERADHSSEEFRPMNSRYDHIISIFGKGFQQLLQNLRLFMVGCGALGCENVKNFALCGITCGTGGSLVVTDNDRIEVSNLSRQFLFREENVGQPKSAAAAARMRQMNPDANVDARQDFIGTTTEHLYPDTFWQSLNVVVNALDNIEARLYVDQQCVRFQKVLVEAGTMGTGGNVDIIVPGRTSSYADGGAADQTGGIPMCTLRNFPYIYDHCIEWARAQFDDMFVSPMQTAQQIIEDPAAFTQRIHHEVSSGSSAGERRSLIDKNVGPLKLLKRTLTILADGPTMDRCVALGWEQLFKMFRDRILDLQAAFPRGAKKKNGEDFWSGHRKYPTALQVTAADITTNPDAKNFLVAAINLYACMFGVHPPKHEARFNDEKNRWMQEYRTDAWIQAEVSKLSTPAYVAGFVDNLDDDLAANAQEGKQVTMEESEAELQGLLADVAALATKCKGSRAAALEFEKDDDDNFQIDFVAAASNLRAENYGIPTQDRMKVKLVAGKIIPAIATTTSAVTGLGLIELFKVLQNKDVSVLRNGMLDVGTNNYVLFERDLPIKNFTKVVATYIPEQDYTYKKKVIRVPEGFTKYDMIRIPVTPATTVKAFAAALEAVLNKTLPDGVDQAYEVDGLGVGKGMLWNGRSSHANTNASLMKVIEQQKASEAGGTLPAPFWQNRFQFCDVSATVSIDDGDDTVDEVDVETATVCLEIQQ
# [3] = target: T2, Aspartate--tRNA(Asp/Asn) ligase (Mycobacterium tuberculosis (strain ATCC 25618 / H37Rv)) (UniProt P9WFW3); assay: Assay for Asp RNA synthetase-1 from Mycobacterium tuberculosis; assay type: functional; design: scale not given: direction of the effect not stated beside the values; conditions: 30 µM; note: in the data most compounds retested in dose-response had high values
# T2 sequence (whole entry): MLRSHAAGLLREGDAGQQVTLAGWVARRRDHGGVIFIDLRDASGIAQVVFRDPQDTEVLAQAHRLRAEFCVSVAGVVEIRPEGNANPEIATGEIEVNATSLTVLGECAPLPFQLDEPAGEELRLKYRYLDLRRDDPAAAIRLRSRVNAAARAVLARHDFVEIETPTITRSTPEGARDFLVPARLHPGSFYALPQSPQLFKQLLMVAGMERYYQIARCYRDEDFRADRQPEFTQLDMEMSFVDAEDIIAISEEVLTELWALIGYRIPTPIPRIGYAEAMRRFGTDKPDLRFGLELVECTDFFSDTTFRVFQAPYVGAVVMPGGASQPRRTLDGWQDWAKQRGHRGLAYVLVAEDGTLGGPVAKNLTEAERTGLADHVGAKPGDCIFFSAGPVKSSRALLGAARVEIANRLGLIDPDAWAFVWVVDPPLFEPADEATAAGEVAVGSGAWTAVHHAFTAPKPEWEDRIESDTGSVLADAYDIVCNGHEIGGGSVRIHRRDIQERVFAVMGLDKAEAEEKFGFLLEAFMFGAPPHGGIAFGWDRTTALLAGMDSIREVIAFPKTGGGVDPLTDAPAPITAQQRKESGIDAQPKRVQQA
# [4] = target: AMP-activated protein kinase, AMPK (Homo sapiens) (UniProt P54646+O43741+P54619+Q9UGJ0+Q9Y478+Q13131+Q9UGI9); assay: AMP-dependent Kinase enzyme assay. An in vitro enzyme assay that detects ADP turnover that is directly proportional to AMPK activity. This uses naive AMPK that is activated during the assay with MK-8722; assay type: functional; design: scale not given: direction of the effect not stated beside the values; conditions: 30 µM
# [5] = target: Sialic acid-binding Ig-like lectin 9 (Homo sapiens) (UniProt Q9Y336); assay: Hs-Siglec9 ALPHAscreen SOP 20170721; design: scale not given: direction of the effect not stated beside the values; conditions: 10 µM
# Sialic acid-binding Ig-like lectin 9 (Homo sapiens), sequence (Q9Y336 whole entry): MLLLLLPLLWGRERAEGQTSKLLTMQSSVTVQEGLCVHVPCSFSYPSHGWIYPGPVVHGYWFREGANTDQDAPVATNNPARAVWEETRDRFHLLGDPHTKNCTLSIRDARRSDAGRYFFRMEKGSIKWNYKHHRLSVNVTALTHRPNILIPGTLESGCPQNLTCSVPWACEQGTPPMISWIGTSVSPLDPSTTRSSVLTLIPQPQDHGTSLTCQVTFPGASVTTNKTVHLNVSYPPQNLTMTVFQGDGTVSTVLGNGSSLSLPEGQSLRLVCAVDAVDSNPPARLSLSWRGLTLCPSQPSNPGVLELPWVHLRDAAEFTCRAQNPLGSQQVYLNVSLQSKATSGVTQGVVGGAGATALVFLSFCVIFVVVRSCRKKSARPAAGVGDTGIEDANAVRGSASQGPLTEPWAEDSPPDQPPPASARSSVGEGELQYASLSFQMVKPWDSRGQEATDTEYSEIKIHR
# [6] = test system: Trypanosoma cruzi; assay: Trypanosoma cruzi phosphomannomutase and mannose-1-phosphate guanylyltransferase assay; assay type: functional; design: scale not given: direction of the effect not stated beside the values; conditions: 10 µM
# [7] = target: T3, Arginase-2, mitochondrial (Homo sapiens) (UniProt P78540); assay: in vitro enzyme assay to detect the production of urea directly proportional to the activity of Arginase II; assay type: functional; design: scale not given: in the data most compounds retested in dose-response had high values; conditions: 33.3 µM
# T3 sequence (whole entry): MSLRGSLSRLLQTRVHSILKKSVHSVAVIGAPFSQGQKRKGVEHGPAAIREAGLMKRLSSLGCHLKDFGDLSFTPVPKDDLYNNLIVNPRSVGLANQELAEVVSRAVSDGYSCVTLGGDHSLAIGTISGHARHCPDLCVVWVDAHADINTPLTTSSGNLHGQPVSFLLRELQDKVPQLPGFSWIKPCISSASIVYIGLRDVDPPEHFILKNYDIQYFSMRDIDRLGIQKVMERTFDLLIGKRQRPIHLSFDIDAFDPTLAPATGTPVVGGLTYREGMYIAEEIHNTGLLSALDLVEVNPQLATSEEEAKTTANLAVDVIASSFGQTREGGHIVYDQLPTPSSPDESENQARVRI
# [8] = target: T4, Proteasome subunit beta (Trypanosoma cruzi) (UniProt O96673); assay: Trypanosoma cruzi proteasome chymotrypsin-like activity (TcProtChymo) assay.; assay type: functional; design: scale not given: in the data most compounds retested in dose-response had high values; conditions: 9.37 µM
# T4 sequence (whole entry): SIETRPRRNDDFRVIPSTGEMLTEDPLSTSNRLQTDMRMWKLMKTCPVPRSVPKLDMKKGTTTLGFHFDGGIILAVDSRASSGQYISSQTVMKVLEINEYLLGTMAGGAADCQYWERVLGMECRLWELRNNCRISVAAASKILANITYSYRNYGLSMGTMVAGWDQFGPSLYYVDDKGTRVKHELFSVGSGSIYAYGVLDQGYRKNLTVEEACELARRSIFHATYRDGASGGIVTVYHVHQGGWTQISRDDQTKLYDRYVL
# [9] = test system: N/A; assay: Trypanosoma cruzi proteasome luciferase counter-screen; assay type: functional; design: scale not given: direction of the effect not stated beside the values; conditions: 9.37 µM
# [10] = species on record: Homo sapiens; assay: To identify inhibition of the IFN signalling (Jak-Stat) pathway via expression of an eGFP reporter gene under the control of an IFN-stimulated response element (ISRE) containing MxA promoter.; assay type: functional; design: scale not given: direction of the effect not stated beside the values; conditions: 30 µM
# [11] = target: Shiga toxin 2 (Escherichia coli O157:H7) (UniProt P09385+P09386); assay: E. coli 0.157:H7 Shiga Toxin SOP - stx2 screening assay; assay type: functional; design: scale not given: direction of the effect not stated beside the values; conditions: 30 µM
# [12] = target: T5, Tyrosyl-tRNA synthetase, putative (Trypanosoma cruzi (strain CL Brener)) (UniProt Q4DSP6); assay: Trypanosoma cruzi tyrosyl tRNA synthetase (TcYRS) _High Tyrosine SOP; assay type: functional; design: scale not given: in the data most compounds retested in dose-response had high values; conditions: 30 µM
# T5 sequence (whole entry): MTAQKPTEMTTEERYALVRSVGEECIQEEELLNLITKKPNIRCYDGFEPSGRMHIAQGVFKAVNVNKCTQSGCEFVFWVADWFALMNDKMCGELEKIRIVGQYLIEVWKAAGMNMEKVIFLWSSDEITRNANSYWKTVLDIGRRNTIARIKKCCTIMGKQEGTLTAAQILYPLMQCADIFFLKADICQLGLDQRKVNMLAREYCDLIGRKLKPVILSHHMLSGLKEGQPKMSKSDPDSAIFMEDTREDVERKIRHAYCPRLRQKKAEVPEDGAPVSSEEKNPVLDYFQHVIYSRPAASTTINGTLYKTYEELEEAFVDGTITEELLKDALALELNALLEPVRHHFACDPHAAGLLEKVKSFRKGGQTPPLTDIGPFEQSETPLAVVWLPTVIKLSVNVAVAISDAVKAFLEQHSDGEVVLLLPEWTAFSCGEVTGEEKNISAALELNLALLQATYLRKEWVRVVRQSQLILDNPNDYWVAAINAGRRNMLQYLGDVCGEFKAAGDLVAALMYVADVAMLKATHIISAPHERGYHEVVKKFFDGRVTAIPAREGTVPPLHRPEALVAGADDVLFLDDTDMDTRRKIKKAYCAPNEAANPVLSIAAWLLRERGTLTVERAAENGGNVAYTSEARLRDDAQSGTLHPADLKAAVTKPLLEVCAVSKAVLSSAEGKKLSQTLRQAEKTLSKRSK
# [13] = target: T5, Tyrosyl-tRNA synthetase, putative (Trypanosoma cruzi (strain CL Brener)); assay: Trypanosoma cruzi tyrosyl tRNA synthetase (TcYRS) SOP; assay type: functional; design: scale not given: direction of the effect not stated beside the values; conditions: 30 µM
# [14] = target: Chromo domain-containing protein 1 (Saccharomyces cerevisiae (strain ATCC 204508 / S288c) (Baker's yeast)) (UniProt P32657); assay: ScCHD-1 Enzyme Inhibition Assay; assay type: functional; design: scale not given: in the data most compounds retested in dose-response had high values; conditions: 30 µM
# Chromo domain-containing protein 1 (Saccharomyces cerevisiae (strain ATCC 204508 / S288c) (Baker's yeast)), sequence (P32657 whole entry, the tested form may be a part): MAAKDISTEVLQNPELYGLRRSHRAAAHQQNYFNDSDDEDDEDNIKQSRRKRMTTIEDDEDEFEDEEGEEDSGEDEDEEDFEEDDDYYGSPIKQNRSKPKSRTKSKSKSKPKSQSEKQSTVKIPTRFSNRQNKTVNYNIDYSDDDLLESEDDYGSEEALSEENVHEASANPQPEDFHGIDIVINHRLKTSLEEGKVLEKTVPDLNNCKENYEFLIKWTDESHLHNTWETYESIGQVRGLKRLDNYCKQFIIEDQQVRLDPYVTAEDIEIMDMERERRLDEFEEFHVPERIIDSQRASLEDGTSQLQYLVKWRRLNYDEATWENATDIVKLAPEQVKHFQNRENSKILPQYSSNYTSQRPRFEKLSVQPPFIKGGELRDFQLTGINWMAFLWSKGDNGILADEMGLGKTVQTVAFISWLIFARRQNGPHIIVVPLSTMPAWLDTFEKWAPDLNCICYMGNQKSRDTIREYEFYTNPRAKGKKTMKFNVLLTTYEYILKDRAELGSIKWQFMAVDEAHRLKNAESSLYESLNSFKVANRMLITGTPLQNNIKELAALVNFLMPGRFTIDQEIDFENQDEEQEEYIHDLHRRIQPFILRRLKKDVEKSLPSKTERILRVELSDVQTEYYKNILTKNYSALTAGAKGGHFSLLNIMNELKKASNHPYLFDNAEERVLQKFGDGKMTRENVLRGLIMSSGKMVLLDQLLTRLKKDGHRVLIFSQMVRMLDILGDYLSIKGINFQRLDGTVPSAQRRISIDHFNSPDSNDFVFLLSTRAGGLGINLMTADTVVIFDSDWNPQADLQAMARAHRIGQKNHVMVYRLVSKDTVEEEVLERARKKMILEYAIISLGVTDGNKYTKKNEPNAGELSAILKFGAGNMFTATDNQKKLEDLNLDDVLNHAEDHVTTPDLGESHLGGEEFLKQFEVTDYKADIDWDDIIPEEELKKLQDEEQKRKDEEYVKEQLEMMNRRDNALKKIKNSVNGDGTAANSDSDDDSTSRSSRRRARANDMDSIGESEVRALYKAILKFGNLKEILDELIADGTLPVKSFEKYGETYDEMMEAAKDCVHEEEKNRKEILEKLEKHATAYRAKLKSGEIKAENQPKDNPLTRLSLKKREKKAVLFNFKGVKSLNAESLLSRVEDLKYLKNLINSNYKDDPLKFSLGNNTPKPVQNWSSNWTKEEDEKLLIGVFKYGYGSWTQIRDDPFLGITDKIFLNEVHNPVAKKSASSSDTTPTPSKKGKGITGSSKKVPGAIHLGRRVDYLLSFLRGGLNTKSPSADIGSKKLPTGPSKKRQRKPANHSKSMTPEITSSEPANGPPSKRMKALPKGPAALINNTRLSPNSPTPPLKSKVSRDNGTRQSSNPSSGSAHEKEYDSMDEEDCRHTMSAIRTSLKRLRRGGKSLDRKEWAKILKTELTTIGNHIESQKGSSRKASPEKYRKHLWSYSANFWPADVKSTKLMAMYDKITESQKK
# [15] = target: T6, Methionyl-tRNA synthetase, putative (Leishmania donovani (strain BPK282A1)) (UniProt E9BF75); assay: Leishmania donovani Methionine tRNA synthetase (LdMetRS):v7. Dose response assay; assay type: functional; design: conc 80 nM, time 150 minutes
# T6 sequence (whole entry): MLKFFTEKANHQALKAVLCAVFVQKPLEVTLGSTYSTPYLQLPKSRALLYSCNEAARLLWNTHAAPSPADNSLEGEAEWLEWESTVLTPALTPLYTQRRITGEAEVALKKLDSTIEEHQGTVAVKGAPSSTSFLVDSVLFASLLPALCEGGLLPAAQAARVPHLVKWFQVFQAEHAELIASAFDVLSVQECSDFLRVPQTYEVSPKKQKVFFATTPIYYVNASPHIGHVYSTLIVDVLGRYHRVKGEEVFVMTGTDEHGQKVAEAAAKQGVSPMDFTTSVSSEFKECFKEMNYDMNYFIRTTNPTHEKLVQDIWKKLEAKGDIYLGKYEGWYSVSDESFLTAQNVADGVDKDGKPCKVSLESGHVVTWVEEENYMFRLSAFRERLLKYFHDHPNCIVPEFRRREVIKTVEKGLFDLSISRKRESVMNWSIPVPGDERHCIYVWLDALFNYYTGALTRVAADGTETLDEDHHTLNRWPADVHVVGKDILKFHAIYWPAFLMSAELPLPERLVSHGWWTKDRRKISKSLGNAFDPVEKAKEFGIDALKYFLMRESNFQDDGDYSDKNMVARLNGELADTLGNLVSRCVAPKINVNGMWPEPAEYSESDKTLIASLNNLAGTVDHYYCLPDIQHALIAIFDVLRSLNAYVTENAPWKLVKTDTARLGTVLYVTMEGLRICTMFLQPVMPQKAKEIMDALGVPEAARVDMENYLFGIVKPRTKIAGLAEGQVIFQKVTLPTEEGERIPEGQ
structure (smiles),measurement,setting,value
CC(C)=CCN1C[C@H]2CC[C@@H]1CN(C(=O)c1c[nH]c(=O)c(Cl)c1)C2,Percent Effect,[1],-4.07%
same,Percent Effect,[2],5.48%
same,Percent Effect,[3],4.22%
same,Percent Effect,[4],2.02%
same,Percent Effect,[5],1.06%
same,Percent Effect,[6],-5.16%
same,Percent Effect,[7],-8.38%
same,Percent Effect,[8],35.6% and 31.4% and 37.8%
same,Percent Effect,[9],18.4% and 17.9%
same,Percent Effect,[10],7.03%
same,Percent Effect,[11],-38%
same,Percent Effect,[12],6.25%
same,Percent Effect,[13],13.6%
same,Percent Effect,[14],-2.95%
COC(=O)Nc1cc(Cl)cc(Cl)c1,PXC50,[15]; MAX_EFFECT 8.423326134,< 3
same,PXC50,[15]; MAX_EFFECT 23.76425856,< 3
O=C1CC2(CCN(Cc3ccccn3)C2)CN1c1cncnc1 (stereo unspecified),Percent Effect,[1],-0.821%
same,Percent Effect,[2],0%
same,Percent Effect,[3],-1.45%
same,Percent Effect,[4],2.73%
same,Percent Effect,[5],-3.03%
same,Percent Effect,[6],-1.66%
same,Percent Effect,[7],0.319%
same,Percent Effect,[8],16.1%
same,Percent Effect,[10],-0.29%
same,Percent Effect,[11],-1.07%
same,Percent Effect,[12],2.16%
same,Percent Effect,[13],5.13%
same,Percent Effect,[14],5.33%
O=C(O)CN1CCC(F)(F)C2(CCN(c3ccccn3)C2)C1 (stereo unspecified),PXC50,[15]; MAX_EFFECT 7.981220657,< 4
same,PXC50,[15]; MAX_EFFECT 9.814814815,< 4
